Experiment [1] concerns the target rat Neurokinin-1 Receptor (NK1), Tacr1 (gene 24807) (UniProt P14600). The experiment can be described thus: NVS_GPCR_rNK1: NovaScreen (NVS) G Protein-Coupled Receptor Assay for rat Neurokinin-1 Receptor (NK1) (AID 2283309). The gist of the method: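 Competitive radioligand binding to NK1 in rat submaxillary membranes, 1 h incubation, filtration and scintillation read-out. Compounds first screened at 25 uM in duplicate, then concentration-response for actives; signal loss relative to DMSO.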

For experiment [2], the target named is rat Adrenergic Receptor, Alpha 2 (Adra2), Non-selective Binding, Adra2a (gene 25083) (UniProt P22909). The experiment can be described thus: NVS_GPCR_rAdra2_NonSelective: NovaScreen (NVS) G Protein-Coupled Receptor Assay for rat Adrenergic Receptor, Alpha 2 (Adra2), Non-selective Binding (AID 2283299). The gist of the method: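 Filter-based scintillation counting of radioligand binding to rat cortical membrane receptors, measured 1.25 hours post-dosing; loss of signal versus DMSO indicates displacement. Initial single-concentration duplicate at 25 uM, then concentration series.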
rat Adrenergic Receptor, Alpha 2 (Adra2), Non-selective Binding, Adra2a (gene 25083), sequence (P22909 whole entry, looked up): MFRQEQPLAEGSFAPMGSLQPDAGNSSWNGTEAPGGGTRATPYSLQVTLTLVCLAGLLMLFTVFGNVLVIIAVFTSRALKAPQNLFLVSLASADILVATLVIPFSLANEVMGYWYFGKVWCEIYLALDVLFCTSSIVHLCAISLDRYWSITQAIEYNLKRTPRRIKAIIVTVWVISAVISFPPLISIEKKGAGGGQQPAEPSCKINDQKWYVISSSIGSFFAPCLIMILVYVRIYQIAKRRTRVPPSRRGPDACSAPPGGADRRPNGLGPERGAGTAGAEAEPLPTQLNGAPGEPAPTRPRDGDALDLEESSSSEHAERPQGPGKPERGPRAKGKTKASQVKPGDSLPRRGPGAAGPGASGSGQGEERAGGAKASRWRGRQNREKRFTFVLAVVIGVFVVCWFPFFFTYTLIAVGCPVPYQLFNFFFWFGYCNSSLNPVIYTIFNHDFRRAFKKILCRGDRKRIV

Experiment [3] addresses rat Gamma-Aminobutyric Acid Type B Receptor (GABBR), Gabbr1 (gene 81657) (UniProt Q9Z0U4). The experiment can be described thus: NVS_GPCR_rGABBR: NovaScreen (NVS) G Protein-Coupled Receptor Assay for rat Gamma-Aminobutyric Acid Type B Receptor (GABBR) (AID 2283301). The gist of the method: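 Rat cortical membrane preparation, competitive radioligand binding for 1 h with filtration and scintillation readout. Actives from duplicate single-point 25 uM screening proceeded to concentration series with 50 uM top concentration.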

The target in experiment [4] is rat Adrenergic Receptor, Beta (Adrb), Non-selective Binding, Adrb1 (gene 24925) (UniProt P18090). The experiment can be described thus: NVS_GPCR_rAdrb_NonSelective: NovaScreen (NVS) G Protein-Coupled Receptor Assay for rat Adrenergic Receptor, Beta (Adrb), Non-selective Binding (AID 2283298). The gist of the method:
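Rat cortical membranes incubated 1 h with beta-adrenergic radioligand and test chemical; bound ligand measured by filtration and scintillation counting. Screen at 25 uM duplicate, then concentration series with 50 uM maximum; loss of signal versus DMSO.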

Experiment [5] addresses rat Glutamate Metabotropic Receptor 5 (MGluR5), Grm5 (gene 24418) (UniProt P31424). The experiment can be described thus: NVS_GPCR_rmMGluR5: NovaScreen (NVS) G Protein-Coupled Receptor Assay for rat Glutamate Metabotropic Receptor 5 (MGluR5) (AID 2283307). As for the experimental part: NVS_GPCR_rmMGluR5 is a biochemical, single-readout assay that uses extracted gene-proteins from Rat whole brain in a tissue-based cell-free assay. Measurements were taken 1.5 hours after chemical dosing in a 48-well plate.NVS_GPCR_rmMGluR5 is one of one assay component(s) measured or calculated from the NVS_GPCR_rmMGluR5 assay. It is designed to make measurements of radioligand binding, a form of binding reporter, as detected with scintillation counting signals by Filter-based radiodetection technology.Data from the assay component NVS_GPCR_rmMGluR5 was analyzed into 1 assay endpoint. This assay endpoint, NVS_GPCR_rmMGluR5, was analyzed in the positive analysis fitting direction relative to DMSO as the negative control and baseline of activity. Using a type of binding reporter, loss-of-signal activity can be used to understand changes in the binding as they relate to the gene Grm5. Furthermore, this assay endpoint can be referred to as a primary readout, because the performed assay has only produced 1 assay endpoint. To generalize the intended target to other relatable targets, this assay endpoint is annotated to the gpcr intended target family, where the subfamily is metabotropic glutamate receptor.
Binding assays used specific radioligands (tritiated, iodinated) with non-radioactive competitive displacement ligands in agonist or antagonist protocols (as indicated) and various reference compounds and inhibitors to titrate specific binding to receptors and transporters. Most enzyme assays (CYPs, kinases, phosphatases, proteases, HDACs) used recombinant protein and specific substrates (fluorescence mostly, some colorimetric and radioactive) and inhibitors, followed by a biochemical separation of substrate and product. All assays for the biochemical HTS were initially run in duplicate at a single concentration (10 uM for CYP450 assays and 25 uM for all others). […]

The target in experiment [6] is rat Adrenergic, Alpha 1A Receptor (Adra1A), Adra1a (gene 29412) (UniProt P43140). The experiment can be described thus: NVS_GPCR_rAdra1A: NovaScreen (NVS) G Protein-Coupled Receptor Assay for rat Adrenergic, Alpha 1A Receptor (Adra1A) (AID 2283296). The gist of the method:
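Filter radiodetection after 1 h competitive binding on CEC-pretreated rat cortical membranes. Duplicate single-point screening at 25 uM; active chemicals retested across concentration series.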

Experiment [7] deals with rat Adrenergic, Alpha 1B Receptor (Adra1B), gene 24173. The experiment can be described thus: NVS_GPCR_rAdra1B: NovaScreen (NVS) G Protein-Coupled Receptor Assay for rat Adrenergic, Alpha 1B Receptor (Adra1B) (AID 2283297). The method, boiled down:
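Filter-binding radioligand competition on membranes from rat liver, read after 1 h by scintillation counting. Single-concentration duplicate screen at 25 uM, followed by concentration-response on actives, normalised to DMSO.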

Experiment [8] addresses Adra2b (gene 24174) (UniProt P19328). The experiment can be described thus: NVS_GPCR_rmAdra2B: NovaScreen (NVS) G Protein-Coupled Receptor Assay for hybird cells Adrenergic, Alpha 2B Receptor (Adra2B) (AID 2283306). The gist of the method: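 Compounds screened first at 25 uM in duplicate, with actives followed up in concentration-response; specific radioligand displacement from hybrid neuroglioma/blastoma cell membrane preparations measured by filter scintillation counting after 1 h, normalized to DMSO.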

For experiment [9], the target named is Metabotropic glutamate receptor 1 (Rattus norvegicus) (UniProt P23385). The experiment can be described thus: NVS_GPCR_rmMGluR1: NovaScreen (NVS) G Protein-Coupled Receptor Assay for rat Glutamate Metabotropic Receptor 1 (MGluR1) (AID 2283305). The gist of the method: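 Binding to native receptor from rat cerebellum extract, measured as displacement of a radioligand (scintillation counting, filter separation) after 1 hour. Compounds tested at 25 uM in duplicate, then titrated to a 50 uM maximum.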

Experiment [10] addresses rat Histamine Receptor (H3), Hrh3 (gene 85268) (UniProt Q9QYN8). The experiment can be described thus: NVS_GPCR_rH3: NovaScreen (NVS) G Protein-Coupled Receptor Assay for rat Histamine Receptor (H3) (AID 2283303). The gist of the method:
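Filter-binding radioligand competition on rat forebrain membranes, 1 h incubation; compounds screened at 25 µM in duplicate and followed in concentration series to 50 µM, loss of bound signal vs DMSO.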

Structures are written as SMILES. Records with an inconclusive call do not appear. Activity calls are given as the source filed them. Rule for the calls: active = hit-call score of the fitted dose curve at least 0.9, where 1 is the maximum; inconclusive = response in the unintended direction; inactive = score below 0.9.

For 21 molecules, outcome and AC50 results are on record in PubChem BioAssay (EPA / NIEHS).

rat Neurokinin-1 Receptor (NK1), Tacr1 (gene 24807), sequence (P14600 whole entry, looked up): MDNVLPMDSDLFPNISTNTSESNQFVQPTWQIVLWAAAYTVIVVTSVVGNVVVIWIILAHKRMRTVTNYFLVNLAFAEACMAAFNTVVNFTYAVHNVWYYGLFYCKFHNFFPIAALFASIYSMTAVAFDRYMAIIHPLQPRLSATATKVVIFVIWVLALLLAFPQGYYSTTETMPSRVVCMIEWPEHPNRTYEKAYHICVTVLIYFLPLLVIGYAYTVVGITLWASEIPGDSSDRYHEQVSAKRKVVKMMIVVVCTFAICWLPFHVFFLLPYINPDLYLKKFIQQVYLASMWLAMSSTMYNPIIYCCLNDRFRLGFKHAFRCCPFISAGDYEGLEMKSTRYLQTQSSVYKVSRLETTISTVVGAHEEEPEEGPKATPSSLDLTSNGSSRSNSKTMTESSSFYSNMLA
rat Gamma-Aminobutyric Acid Type B Receptor (GABBR), Gabbr1 (gene 81657), sequence (Q9Z0U4 whole entry, looked up): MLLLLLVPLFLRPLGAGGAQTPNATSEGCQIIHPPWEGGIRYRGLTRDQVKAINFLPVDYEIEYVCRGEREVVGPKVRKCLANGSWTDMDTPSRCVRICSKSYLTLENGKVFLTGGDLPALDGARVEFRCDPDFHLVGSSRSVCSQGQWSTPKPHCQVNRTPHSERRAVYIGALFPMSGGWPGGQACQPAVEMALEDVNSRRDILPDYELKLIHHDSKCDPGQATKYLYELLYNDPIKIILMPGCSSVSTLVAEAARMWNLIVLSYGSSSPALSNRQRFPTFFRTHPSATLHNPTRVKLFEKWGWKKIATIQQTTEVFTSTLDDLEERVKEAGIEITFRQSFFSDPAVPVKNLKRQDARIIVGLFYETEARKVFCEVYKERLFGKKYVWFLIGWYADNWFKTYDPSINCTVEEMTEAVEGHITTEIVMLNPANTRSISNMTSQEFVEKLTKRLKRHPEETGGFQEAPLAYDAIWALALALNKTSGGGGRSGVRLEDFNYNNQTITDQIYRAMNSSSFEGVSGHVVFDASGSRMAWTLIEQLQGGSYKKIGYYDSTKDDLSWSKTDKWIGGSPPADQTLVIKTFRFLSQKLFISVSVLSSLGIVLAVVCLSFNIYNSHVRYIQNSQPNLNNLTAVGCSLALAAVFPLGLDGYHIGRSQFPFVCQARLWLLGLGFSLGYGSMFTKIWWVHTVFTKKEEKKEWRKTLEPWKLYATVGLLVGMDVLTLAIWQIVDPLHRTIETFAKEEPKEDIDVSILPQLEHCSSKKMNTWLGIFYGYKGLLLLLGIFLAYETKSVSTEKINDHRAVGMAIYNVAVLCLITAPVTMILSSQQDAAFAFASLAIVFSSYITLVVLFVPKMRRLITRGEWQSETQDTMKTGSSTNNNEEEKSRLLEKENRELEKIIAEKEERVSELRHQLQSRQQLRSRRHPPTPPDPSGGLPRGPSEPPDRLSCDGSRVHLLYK
Adra2b (gene 24174), sequence (P19328 whole entry, looked up): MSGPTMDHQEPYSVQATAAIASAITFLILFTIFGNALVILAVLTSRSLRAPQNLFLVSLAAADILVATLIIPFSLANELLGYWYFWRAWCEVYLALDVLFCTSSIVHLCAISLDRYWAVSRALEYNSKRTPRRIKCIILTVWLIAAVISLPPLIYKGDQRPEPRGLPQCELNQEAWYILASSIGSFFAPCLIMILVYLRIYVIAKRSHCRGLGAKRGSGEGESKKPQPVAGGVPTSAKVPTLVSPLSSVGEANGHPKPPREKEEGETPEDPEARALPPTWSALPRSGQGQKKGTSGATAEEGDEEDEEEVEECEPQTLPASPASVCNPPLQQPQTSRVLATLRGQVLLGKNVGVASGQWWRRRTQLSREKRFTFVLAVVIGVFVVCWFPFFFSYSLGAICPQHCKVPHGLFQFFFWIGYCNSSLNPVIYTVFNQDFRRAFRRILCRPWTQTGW
rat Glutamate Metabotropic Receptor 5 (MGluR5), Grm5 (gene 24418), sequence (P31424 whole entry, looked up): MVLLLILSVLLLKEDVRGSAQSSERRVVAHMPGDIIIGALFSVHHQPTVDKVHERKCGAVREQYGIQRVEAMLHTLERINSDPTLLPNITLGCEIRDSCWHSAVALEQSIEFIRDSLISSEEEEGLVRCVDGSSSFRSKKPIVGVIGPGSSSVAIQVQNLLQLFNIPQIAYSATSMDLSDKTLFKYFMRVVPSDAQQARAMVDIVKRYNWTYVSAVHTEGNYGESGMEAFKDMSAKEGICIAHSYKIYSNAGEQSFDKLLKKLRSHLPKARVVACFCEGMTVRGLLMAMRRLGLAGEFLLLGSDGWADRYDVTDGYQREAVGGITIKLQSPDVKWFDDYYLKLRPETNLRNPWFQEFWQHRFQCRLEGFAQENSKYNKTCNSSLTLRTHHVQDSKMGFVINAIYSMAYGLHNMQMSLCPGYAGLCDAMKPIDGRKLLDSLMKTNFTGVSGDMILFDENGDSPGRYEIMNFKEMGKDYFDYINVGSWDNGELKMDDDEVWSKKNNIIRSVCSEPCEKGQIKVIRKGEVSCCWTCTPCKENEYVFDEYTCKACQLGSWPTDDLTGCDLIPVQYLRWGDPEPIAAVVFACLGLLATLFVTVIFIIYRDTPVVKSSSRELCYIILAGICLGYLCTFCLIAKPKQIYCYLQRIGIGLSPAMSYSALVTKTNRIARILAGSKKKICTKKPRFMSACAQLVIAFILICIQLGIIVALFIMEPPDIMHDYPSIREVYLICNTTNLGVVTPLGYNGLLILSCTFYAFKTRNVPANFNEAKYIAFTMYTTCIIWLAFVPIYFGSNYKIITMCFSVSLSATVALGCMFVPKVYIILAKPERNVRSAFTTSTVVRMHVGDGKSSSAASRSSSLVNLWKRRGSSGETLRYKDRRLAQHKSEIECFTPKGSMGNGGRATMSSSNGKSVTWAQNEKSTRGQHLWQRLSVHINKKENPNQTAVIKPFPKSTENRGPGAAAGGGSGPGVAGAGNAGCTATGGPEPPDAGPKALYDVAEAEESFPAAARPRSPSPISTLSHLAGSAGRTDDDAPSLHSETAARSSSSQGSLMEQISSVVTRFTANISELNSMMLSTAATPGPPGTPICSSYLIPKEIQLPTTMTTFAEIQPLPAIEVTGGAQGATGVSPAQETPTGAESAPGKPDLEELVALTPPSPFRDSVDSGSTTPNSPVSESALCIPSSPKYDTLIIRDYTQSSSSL
rat Adrenergic Receptor, Beta (Adrb), Non-selective Binding, Adrb1 (gene 24925), sequence (P18090 whole entry, looked up): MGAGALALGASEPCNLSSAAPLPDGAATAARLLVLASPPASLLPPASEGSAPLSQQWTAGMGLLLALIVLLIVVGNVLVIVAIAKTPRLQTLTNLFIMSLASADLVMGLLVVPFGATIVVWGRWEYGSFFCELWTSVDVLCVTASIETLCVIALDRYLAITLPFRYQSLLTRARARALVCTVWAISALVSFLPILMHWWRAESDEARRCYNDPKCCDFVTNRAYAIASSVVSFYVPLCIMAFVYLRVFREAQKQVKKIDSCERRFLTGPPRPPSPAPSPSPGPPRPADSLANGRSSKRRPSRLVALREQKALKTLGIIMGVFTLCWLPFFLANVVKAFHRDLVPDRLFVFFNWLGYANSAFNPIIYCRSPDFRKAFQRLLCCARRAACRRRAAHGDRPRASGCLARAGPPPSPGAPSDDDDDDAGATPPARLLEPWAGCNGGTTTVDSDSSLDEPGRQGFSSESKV
rat Adrenergic, Alpha 1A Receptor (Adra1A), Adra1a (gene 29412), sequence (P43140 whole entry, looked up): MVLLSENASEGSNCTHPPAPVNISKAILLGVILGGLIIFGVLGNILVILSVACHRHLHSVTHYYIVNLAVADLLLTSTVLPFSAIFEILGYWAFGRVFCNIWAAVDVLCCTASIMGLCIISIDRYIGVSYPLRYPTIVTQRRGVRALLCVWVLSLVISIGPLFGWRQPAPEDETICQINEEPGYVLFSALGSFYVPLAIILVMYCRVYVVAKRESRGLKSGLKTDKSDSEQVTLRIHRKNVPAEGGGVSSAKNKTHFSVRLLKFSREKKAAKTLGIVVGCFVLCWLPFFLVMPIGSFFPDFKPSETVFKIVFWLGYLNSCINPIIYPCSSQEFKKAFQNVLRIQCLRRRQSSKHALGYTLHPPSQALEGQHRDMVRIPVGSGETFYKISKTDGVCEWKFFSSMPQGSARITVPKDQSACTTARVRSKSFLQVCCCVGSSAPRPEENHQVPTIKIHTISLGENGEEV
rat Histamine Receptor (H3), Hrh3 (gene 85268), sequence (Q9QYN8 whole entry, looked up): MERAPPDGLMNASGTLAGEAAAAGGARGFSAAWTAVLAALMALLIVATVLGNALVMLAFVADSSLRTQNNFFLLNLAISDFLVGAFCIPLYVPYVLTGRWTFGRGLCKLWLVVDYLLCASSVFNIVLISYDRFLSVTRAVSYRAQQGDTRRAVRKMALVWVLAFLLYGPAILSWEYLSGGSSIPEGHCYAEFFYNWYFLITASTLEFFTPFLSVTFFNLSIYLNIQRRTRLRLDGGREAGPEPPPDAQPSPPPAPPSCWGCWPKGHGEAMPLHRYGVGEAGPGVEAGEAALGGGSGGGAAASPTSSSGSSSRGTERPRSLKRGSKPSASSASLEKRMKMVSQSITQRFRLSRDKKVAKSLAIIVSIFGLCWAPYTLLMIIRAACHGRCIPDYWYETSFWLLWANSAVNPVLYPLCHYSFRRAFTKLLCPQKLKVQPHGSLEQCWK

With `CCC(=C(c1ccc(O)cc1)c1ccc(OCCN(C)C)cc1)c1ccccc1`, the molecule was classed as inactive in experiment [1].

Regarding `Cc1oc(-c2ccccc2)nc1CCOc1ccc(C[C@H](Nc2ccccc2C(=O)c2ccccc2)C(=O)O)cc1`, in experiment [2], the concentration at half-maximal activity (AC50) is 35.6 µM (active). Moreover, the molecule was called inactive in experiment [3].

On to `CC(C)CCCCCCOC(=O)CCCCC(=O)OCCCCCCC(C)C`, for which the molecule was classed as inactive in experiment [4], in experiment [5] and in experiment [1].

`Nc1cccc2c(N)cccc12`: the half-maximal activity concentration (AC50) in [2] is 16.8 µM (active).

In the case of `CCN(CC)CCNc1ccc(CNC=O)c2sc3ccc(OC)cc3c(=O)c12`, the half-maximal activity concentration (AC50) in experiment [6] was 18.9 µM (active); in [7], 19.4 µM (active); in experiment [2], 13.6 µM (active); in experiment [8] it was 9 µM (active).

With `CC(=O)NC1(c2cccc(F)c2)CCN(CC[C@@]2(c3ccc(Cl)c(Cl)c3)CN(c3ccccc3)C(=O)CO2)CC1`, the half-maximal activity concentration (AC50) in [6] was 34.8 µM (active); in experiment [8] it was 11 µM (active); in experiment [1] it was 14.5 µM (active).

As for `OC1CCCCC1`, the result in experiment [5] was inactive.

Take `CN1CCN(c2ccccc2/C=C2\SCCN(c3ccc(Cl)c(Cl)c3)C2=O)CC1`: the AC50 in experiment [4] is 2.29 µM (active).

`CCCCCCCCCCCCc1ccccc1S(=O)(=O)O`: the values for the half-maximal activity concentration (AC50) in experiment [7], in experiment [9] and in [8] were 30.9 µM (active), 8.71 µM (active) and 25 µM (active), respectively.

Turning to `O=C(O)Cc1cc(I)c(Oc2cc(I)c(O)c(I)c2)c(I)c1`, the molecule was classed as inactive in [1].

With `CC#C[C@]1(O)CC[C@H]2[C@@H]3CCC4=CC(=O)CCC4=C3[C@@H](c3ccc(N(C)C)cc3)C[C@@]21C`, the AC50 in experiment [8] is 6.9 µM (active). In addition, the result in experiment [5] and in [1] was inactive.

As to `Cc1cc(CCN2CCN(c3nsc4ccccc34)CC2)cc2c1NC(=O)CC2(C)C`, in experiment [3], the outcome was inactive.

Regarding `O=C(O)c1ccccc1C(c1ccc(O)cc1)c1ccc(O)cc1`, the call in experiment [1] was inactive.

Take `CCCCCCCC(=O)O`: the outcome in experiment [7], in experiment [10] and in experiment [8] was inactive.

On to `NC(=O)N(O)[C@@H]1C=C[C@H](Oc2cccc(Oc3ccc(F)cc3)c2)C1`, for which the outcome in experiment [7], in experiment [2], in experiment [8] and in experiment [1] was inactive.

Regarding `CCCOc1sc(C(=O)N2CCC(c3cc(CN)ccc3F)CC2)c(C)c1Br`, the AC50 in experiment [7] is 17.3 µM (active); in experiment [4], 3.95 µM (active); in [2], 23.2 µM (active); in [8], 6.34 µM (active); in experiment [1] it was 23.2 µM (active).

Take `CN1CCC[C@H]1c1cccnc1`: the AC50 in experiment [10] is 25 µM (active).

With `CC[C@H](C)[C@@H](C(=O)O)n1sc2ccccc2c1=O`, the outcome in [7] was inactive.

With `NC(=O)N1C(=O)C(C(=O)c2cc(Cl)cs2)c2cc(F)c(Cl)cc21` (stereo not drawn), in experiment [3], the molecule was classed as inactive.

With `O=c1c(-c2ccc(O)cc2)coc2cc(O)ccc12`, the outcome in experiment [4] and in experiment [1] was inactive.

For `O=C(OCCOCCOC(=O)c1ccccc1)c1ccccc1`, the molecule was called inactive in [1].

The term AC50 denotes the midpoint of the concentration-response curve, whichever way the signal moves.
